# Data: PubChem BioAssay AID588350 (The Scripps Research Institute Molecular Screening Center, 2011)
# In all, about 1,900 compounds went through this assay and about 1,200 (63%) were called active.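 Rule for the calls: active = mean activation above the mean of solvent-only control wells plus 3 SD (cut at about 22% in these data); inactive = the rest.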 So high a share suggests a set chosen from earlier hits. Only a selection was taken, and actives are over-represented in it overall.
# Assay: GAA30 FXN promoter activators, confirmation, counter-screen for GAA850 frataxin promoter activator project, cell-based, luminescence, HEK293, lucGAA30, triplicate (AID 588350);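 note: counterscreen of GAA850 promoter hits where activity marks nonselective or luminescence artifacts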
# Details: HEK293 lucGAA30 FXN promoter luciferase, 24 h; at 6 µM; active compounds read high
row,SMILES,activation
1,CC(C)(C)c1ccc(OC(=O)N2CCCCC2)cc1,101% (active)
